# In the library only some 3.6% were active in any assay of this set; here they are far more common.
# A549 tox: kills or reduces viability of A549 cells in Nrf2 counter-screen; A549 ARE-Fluc cells, CellTiter-Fluor viability, 18-24 h; Potency, µM (series often up to 46 µM), inactives show at the top dose activity change, negative = cytotoxicity, hits mostly inhibitors; 0.16% of 390,000 active; AID 504648; note: % is set by controls: 0 for no effect and ±100 for the full control effect
#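 Cytotoxicity counterscreen: CellTiter-Fluor fluorescence was measured in A549 ARE_Fluc cells after 18-24 h of compound exposure in a concentration series. The subsequent BugLite luminescent read reports ARE-luciferase activity.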
# Nrf2 inh: Nrf2 pathway inhibition | A549 ARE-Fluc reporter, luciferase luminescence, 18-24 h | Potency, µM (doses to about 46 µM), without a hit: top-dose activity change, negative = inhibition, hits mostly inhibitors | 2.1% of 360,000 active; note: % is set by controls: 0 for no effect and ±100 for the full control effect; nearly all actives have a fitted effect of over 60% in size
#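 Quantitative HTS in A549 cells stably bearing an antioxidant response element-firefly luciferase construct. Inhibition of Nrf2-driven transcription was scored by luminescence after 18-24 h of compound exposure at 37 °C.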
# HepG2 viability: counter-screen for TGF-b inhibitors: cytotoxicity in HepG2 cells | AID 588856 | Potency, µM (series often up to 46.1 µM), without a hit: top-dose activity change, negative = cytotoxicity, hits mostly cytotoxic | HepG2 CAGA-GFP viability, ATP luminescence, 18 h | 0.76% of 410,000 active
#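 CellTiter-Glo luminescence gave cytotoxicity after 18 hours at 37 degrees C. The cells were HepG2 CAGA-GFP in 1% FBS DMEM, stimulated with 500 pg/mL TGF-beta after compound addition. %Activity was normalised to no-cell wells (complete cell-killing) and DMSO (no toxicity), and curves were fitted and classified.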
# Nrf2 ARE act: activates Nrf2 signaling. AREc32 ARE-luciferase reporter (MCF7-derived line), luminescence, 24 h. Potency, µM (doses to about 46.1 µM), for inactives: at the top dose activation, actives largely listed as activators. 0.31% of 410,000 active; note: % of control where 0% means no effect; nearly all actives have a fitted effect of over 65% in size
#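 Each well held 1000 AREc32 cells, which were incubated with compound for 24 hr at 37 deg C after overnight attachment, and ARE reporter activity was quantified by firefly luciferase luminescence.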
# TGFb SMAD3 inh: TGF-b pathway inhibition | HepG2 CAGA-GFP TGF-b/SMAD3 reporter, GFP fluorescence, 18 h; TGF-beta stimulated, 500 pg/mL final | Potency, µM (series often up to 46.1 µM), without a hit: at the top dose activity, negative = inhibition, hits mostly inhibitors | 1.2% of 410,000 active | AID 588855; note: % is set by controls: 0 for no effect and ±100 for the full control effect; nearly all actives have a fitted effect of over 65% in size
#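 Using HEPG2 CAGA-GFP reporter cells at 1000 cells/well, we pinned test compounds, stimulated with recombinant TGF-beta (500 pg/mL final) and measured total well GFP after 18 h.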
# Active calls of the source: *; ? = inconclusive; · = no result given; [ ] = remark or other dose. Calls come from the whole dose curve; as a rule, active = well fitted curve in the direction sought with a large enough effect; inconclusive = small, poorly fitted or top-dose-only effect, or another doubt; inactive = no such curve, though single readings can be large; an effect the other way counts as inactive or inconclusive. Potency is the fitted concentration of half-maximal effect.
SMILES,A549 tox,Nrf2 inh,HepG2 viability,Nrf2 ARE act,TGFb SMAD3 inh
COc1ccccc1CNC(=O)Nc1cccs1,3%,?,-6%,6%,-2%
COc1ccc2cc(CN(CCO)C(=O)c3ccc(Br)cc3)c(=O)[nH]c2c1,-13%,21µM*,1%,1%,-1%
O=C(OCc1cn([C@H]2CN(CC3CCCCC3)[C@@H](c3ccc(Cl)cc3)C[C@@H]2O)nn1)c1ccccc1,·,·,13µM*,-2%,18µM*
Cc1cc(C(C)(C)C)cc(C)c1S(=O)(=O)N1CC(=O)Nc2ccccc21,1%,-17%,13µM*,-1%,?
OC1CCCN(Cc2ccc3ccc4cccc5ccc2c3c45)C1 (stereo unspecified),-9%,1%,-60%,25%,20µM*
CCOCC(=O)Nc1ccc(S(=O)(=O)NCC2CCCO2)cc1 (stereo unspecified),-1%,0%,-11%,-1%,-1%
COc1cccc(CNC(=O)Cn2ccc3cc(S(=O)(=O)N4CCC(C)CC4)ccc32)c1,-13%,-20%,-7%,0%,?
CCn1c(N2CCN(S(=O)(=O)c3ccc(OC)cc3)CC2)nc2ccccc21,-17%,21µM*,-25%,0%[9.22 µM],?
Cc1ccc(-n2c(O)c(C=NC3CCS(=O)(=O)C3)c3ccccc3c2=O)c(C)c1 (stereo unspecified),-10%,-11%,1%,0%,-8%
CCOc1ccc(OCC)c(NC(=O)CSc2nc3c(c(=O)n(C)c(=O)n3C)n2C(C)C)c1,-9%,16µM*,0%,4%,-29%
O=C(CSc1nc(-c2ccccc2F)nc2cc(=O)[nH]n12)Nc1cccc(C(F)(F)F)c1,3%,?,3%,29%,-31%
O=C(Nc1nc2ccc(F)cc2s1)C1=COCCO1,0%,?,-52%,-1%,0%
O=C1C=C(c2ccc(Cl)c(C(F)(F)F)c2)C[C@@H](c2ccc(Cl)cc2)C1,8%,13%,-45%,0%,14µM*
O=C(c1ccccc1)c1coc2c1C(=O)c1ccccc1C2=O,?,?,10µM*,-1%,?
O=c1cc(C(F)(F)F)nc(SC/C=C/c2ccccc2)[nH]1,-3%,-4%,-33%,4%,14µM*
O=C(Cc1ccc(-n2c(=O)[nH]c3ccsc3c2=O)cc1)N1CCN(c2ccc(Cl)cc2)CC1,-1%,23µM*,18%,5%,5%
COc1ccc(OC)c(Nc2c3ccccc3nc3ccccc23)c1,?,?,-27%,3%,13µM*
COc1ccc(/C=N/OC/C(O)=C(\C#N)c2nc3ccccc3[nH]2)cc1,·,-7%,-23%,8%,3%
O=c1[nH]c(Nc2ccccc2Cl)cc2ccccc12,-2%,-3%,-5%,14%,-22%
O=C1CN(C(=O)c2ccccc2C(=O)O)c2ccccc2N1,-5%,-1%,-6%,0%,6%
COc1ccc(C(=O)Nc2ccc3nc4c(c(Nc5ccc(OC)c(OC)c5)c3c2)CCCC4)c(OC)c1,?,?,-88%,13%,?
Cc1ccc(CNC(=O)c2c(Nc3ccccc3C)sc(C(=O)c3ccc(F)cc3)c2N)cc1,-28%,·,16µM*,2%,18µM*
Cc1ccc2nc(N3CCC(C(=O)N4CCN(c5cccc(Cl)c5)CC4)CC3)[nH]c2c1,?,·,-42%,9%,-37%
O=C(CSc1nc2c(c(=O)[nH]1)CCC2)Nc1ccc(F)cc1,1%,-4%,16%,0%,8%
CC(C)(C)Nc1ncnc2sc(-c3ccccc3)cc12,?,12µM*,-19%,1%,?
SMILES,A549 tox,Nrf2 inh,HepG2 viability,Nrf2 ARE act,TGFb SMAD3 inh
Cn1c(=O)c2c(O)c(Cc3ccccc3)c(=O)n(C)c2n(C)c1=O,3%,7%,3%,4%,19%
OCC1(Cc2ccccc2)CCN(Cc2cnc(-c3cccc4ccccc34)nc2)CC1,16%,?,-18%,2%,-9%
O=C(C1=C[C@H](C2CC2)C[C@H](OCc2ccc(CO)cc2)O1)N1CCN(Cc2ccc3c(c2)OCO3)CC1,4%,-20%,-4%,7%,-28%
CC(/C=N/n1c(-c2ccc(Cl)cc2)n[nH]c1=S)=C\c1ccco1,-7%,13%,-7%,2.8µM*,-20%
O=C1C(=O)c2cccnc2-c2ncccc21,·,·,2µM*,-3%,1.4µM*
O=C(Nc1ccc(Cl)cc1)N1CCN(c2ccc3nnc(-c4ccc(F)cc4)n3n2)CC1,?,21µM*,-27%,3%,14µM*
CN(C)Cc1c(-c2ccc(Cl)cc2)nc2ccccn12,-1%,?,-2%,27%,-2%
CN(Cc1ccccc1)C(=O)c1ncn(Cc2ccccc2)c1C(=O)N(C)Cc1ccccc1,-4%,14%,-13%,-1%,-5%
Cc1ccc(S(=O)(=O)NCC(Nc2cccc(Cl)c2)c2ccccc2)cc1 (stereo unspecified),3%,?,18µM*,-2%,11µM*
Cc1ccc(NS(=O)(=O)c2ccc(C(=O)N3CCN(S(=O)(=O)c4ccccc4)CC3)cc2)cc1,-25%,21µM*,-45%,1%,-18%
NC(Cc1cnc[nH]1)c1csc(Nc2ccc(C(F)(F)F)cn2)n1 (stereo unspecified),·,·,-22%,4%,20%
Cc1ccc(-c2nc(-c3ccccn3)no2)cc1Cl,5%,?,11µM*,-1%,-2%
O=C(O)c1ccc2nc(-c3cc4cccc(O)c4oc3=O)[nH]c2c1,-10%,·,8.9µM*,-5%,·
Cc1oc(-c2cccc(Cl)c2)nc1Cn1c(SCc2ccc(F)cc2)nc2cccnc21,-22%,18µM*,-31%,0%,-22%
O=C1N[C@@H](Cc2ccccc2)COC(=O)[C@H](Cc2ccc(F)cc2)CC/C=C/C[C@H]1CC(=O)N(CCO)Cc1ccccc1,-26%,23µM*,-6%,-3%,?
CC(=O)C[C@H]1c2cc(C(F)(F)F)ccc2S(=O)(=O)N1C1CCCCC1,3%,4%,-16%,4%,11µM*
Cc1nc2cc(-c3cccc(F)c3)nn2c(C)c1CCC(=O)N1CCN(c2ccccn2)CC1,4%,?,-1%,4%,-6%
COCCN(Cc1cc2cc(C)cc(C)c2nc1Cl)C(=O)Nc1ccccc1,-18%,6%,-31%,0%,?
Cc1oc(-c2ccc(Cl)cc2)nc1CS(=O)CC(=O)N1CCN(c2cccc(C(F)(F)F)c2)CC1 (stereo unspecified),-14%,·,20µM*,-4%,8.9µM*
O=C(CCS(=O)(=O)c1ccccc1)Nc1ccccn1,2%,8%,-9%,5%,6%
